Screening data from PubChem BioAssay.
Shiga inhibitor = A qHTS for Small Molecule Inhibitors of Shiga Toxin; inhibition, % at 38.7 µM; AID 2315, 2010; Vero cells, Shiga toxin protein synthesis inhibition reporter; 290,000 compounds, 9.2% hits; in the data active = inhibition mostly above about 28%, no sharp cut-off; inactive = mostly below about 43%
CHX counter = Cycloheximide Counterscreen for Small Molecule Inhibitors of Shiga Toxin. AID 2314, 2010. 300,000 compounds, 12% hits. cell reporter, cycloheximide protein synthesis inhibition counterscreen. max response, %; in the data active = max response mostly above about 13%, no sharp cut-off; inactive = mostly below about 14%; note: read at 38.3 µM for the half of the compounds with a filed dose
SARS PLP yeast = qHTS of Yeast-based Assay for SARS-CoV PLP. S. cerevisiae expressing SARS-CoV PLpro, growth rescue. Potency, µM (top dose mostly 32.9 µM), most hits filed as activators. 330,000 compounds, 0.19% hits. AID 485353, 2010; calls by dose curve; note: nearly all actives have a fitted effect of over 55% in size
Pf growth 48h = Primary qHTS for delayed death inhibitors of the malarial parasite plastid, 48 hour incubation | P. falciparum luciferase growth in erythrocytes, 48 h | Potency, µM (titrated, usually from 28.7 µM), usual class: inhibitors | AID 504832, 2011 | 310,000 compounds, 5.9% hits
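Growth was read as firefly luciferase luminescence after a 48 h, 37 C, 5% CO2 exposure of compounds to reporter-bearing P. falciparum cultures (0.1% parasitemia, 2% hematocrit final) in Albumax-supplemented RPMI 1640.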
Pf growth 96h = Primary qHTS for delayed death inhibitors of the malarial parasite plastid, 96 hour incubation; P. falciparum luciferase reporter growth, 96 h; Potency, µM (doses to about 28.7 µM), actives largely listed as inhibitors; 320,000 compounds, 6.9% hits; AID 504834, 2011
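Parasite growth measured via integrated firefly luciferase reporter in P. falciparum. Infected erythrocytes at 2% hematocrit, 0.05% parasitemia final were treated 96 hours at 37 C under 5% CO2, and luminescence was read.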
NS1 inh = qHTS Assay for Inhibitors of Influenza NS1 Protein Function; Potency, µM (top dose mostly 46.1 µM); 270,000 compounds, 0.4% hits; AID 2326, 2010; calls by dose curve; note: actives are rising curves; nearly all actives have a fitted effect of over 50% in size
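In this qHTS, NS1 from influenza A is expressed in budding yeast, where it slows growth. Cells are switched from glucose to 2% galactose medium (pH 6.0, -URA), treated with compound, and growth recovery is read at OD600.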
Numbers stand for hits; - = inactive; ? = inconclusive; . = not tested or not shown; ! = a repeat was not active; [ ] = dose if it differs, or a comment. In the library only some 21% were active in any assay of this set; here they are far more common. Unless noted, calls come from the whole dose curve; as a rule, active = well fitted inhibition curve with a large enough effect; inconclusive = small, poorly fitted or top-dose-only effect, or another doubt; inactive = no such curve, though single readings can be large or run the other way.

SMILES	Shiga inhibitor	CHX counter	SARS PLP yeast	Pf growth 48h	Pf growth 96h	NS1 inh
O=C(N/N=C/c1cc2c(cc1Br)OCO2)c1ccccn1	55	43	-	-	-	-
Clc1cccc(Cl)c1/C=N\Nc1nccs1	-	-	-	?	9.28µM	-
O=C(O)c1ccc(Cl)c(S(=O)(=O)Nc2ccc(OCc3ccccc3)cc2)c1	62	23	-	-	-	-
COc1ccc(Cc2c(N)nc(C)nc2N)cc1	-	-	-	-	-	.
CCSc1nnc(NC(=O)CCc2ccccc2)s1	-	-	-	.	-	-
CC(=O)c1ccc(NC(=O)C2CCCO2)cc1 (stereo not given)	.	38.4	-	-	-	-
Cc1ccc(CNC(=O)Nc2ccc(Cl)cc2)cc1	-	17	-	-	-	-
O=C(NC(=S)NC1CCSC1=O)c1ccc([N+](=O)[O-])cc1 (stereo not given)	-	-	-	-	10µM	-
CCOc1ccc(-n2c(=O)c3sccc3n(CC(=O)Nc3cccc(OC)c3)c2=O)cc1	-	-	-	-	-	.
O=c1cc(O)c2ccc(O)cc2o1	-	-	-	-	-	-
CN1CCN(C(c2ccc(F)cc2)c2nnnn2Cc2cccs2)CC1 (stereo not given)	-	-	-	-	-	-
C=CCn1c(=O)c(C(=O)Nc2ccccc2C(=O)OCC)c(O)c2ccccc21	-	-	-	-	.	-
CCC(C)C(=O)N[C@@H](c1ccccc1)[C@@H](O)C(=O)O[C@H]1C[C@@]2(O)[C@@H](OC(=O)c3ccccc3)C3[C@](C)(C(=O)[C@H](OC(C)=O)C(=C1C)C2(C)C)[C@@H](O)C[C@H]1OC[C@@]31OC(C)=O (stereo not given in full)	-	-	-	0.47µM	0.23µM	-
O=C(NCC1CCCCC1)c1ccco1	-	-	-	-	-	-
O=[N+]([O-])c1cc(/C=N\Nc2nccs2)ccc1O	-	-	-	?	.	-
O=C(Nc1ccc(Cl)cc1)OCc1cc(-c2ccccc2Cl)on1	-	-	-	-	-	-
CCN(CC)C(=O)c1ccc(COc2ccccc2Br)o1	-	-	-	-	.	-
Cn1c(/C(C#N)=C/c2cccc(O)c2)nc2ccccc21	-	42.5	-	?	-	-
Cc1nc(Nc2ccccc2)[nH]c(=O)c1CCC(C)C	-	-	-	?	.	-
Cc1ccc(C2(C)NC(=O)N(CC(=O)N3CCN(S(=O)(=O)c4cccc(F)c4)CC3)C2=O)cc1 (stereo not given)	-	-	-	-	11.7µM	-
CC(O)c1cc2c(cc1NC(=O)c1cnn3c1NC(c1ccco1)CC3C(F)(F)F)OCO2 (stereo not given)	-	-	-	-	.	-
CN(C)c1ccc(-[n+]2c(-c3ccccc3)cc(-c3ccccc3)cc2-c2ccccc2)cc1	-	-	-	?	?	-
COCCCn1c(N)c(C(=O)Nc2ccccc2)c2nc3ccccc3nc21	-	-	-	?	?	-
O=c1[nH]cnc2c1N=C(c1cccc([N+](=O)[O-])c1)CC(c1ccccc1)N2 (stereo not given)	-	-	-	-	-	-
COCc1c(Br)c(C)nc2sc3c(=O)[nH]nnc3c12	-	-	-	-[0.00184 µM]	-	-
SMILES	Shiga inhibitor	CHX counter	SARS PLP yeast	Pf growth 48h	Pf growth 96h	NS1 inh
COc1cccc(C(=O)COc2ccc(NC(=O)c3ccccc3)cc2)c1	-	16.1	-	-	?	-
COc1ccc(C(=O)O/N=C(\N)Cc2ccc(Cl)c(Cl)c2)cc1OC	-	-	-	4.15µM	-	-
O=C(CNc1ccc(Oc2ccccc2)cc1)N1CCOCC1	35.7	11.9	-	-	-	-
Cc1ccc2cccc(OCc3ccc(Br)cc3)c2n1	-	-	-	-	?	-
C=C(C)CSc1nc2nc(C)c(Br)cc2[nH]1	80.9	29.8	-	-	.	-
CO/N=C/CC(=O)c1cnc(-c2ccccc2)s1	-	18.8	-	-	-	.
NC(=O)c1ccccc1NC(=O)CSc1cn[nH]n1	-	-	-	-	-	-
COc1cccc(-c2noc(-c3ccoc3C)n2)c1	122.8	38.5	-	-	-	.
COc1cc(NC(=S)N2CCCC(CO)C2)cc(OC)c1 (stereo not given)	-	-	-	-	-	-
COc1ccc(CNC(=O)CCNS(=O)(=O)c2cc(Br)cnc2N)cc1	-	-	-	-	-	-
CS(=O)(=O)c1ccc(Cl)c(NC(=O)CSc2nc3ccccc3c(=O)n2CCCN2CCOCC2)c1	-	-	-	?	7.38µM	-
COc1cccc(-n2c(=O)n(Cc3ccccc3)c(=O)c3[nH]cnc32)c1	-	-	-	-	-	-
O=C(N/N=C\c1ccc(Sc2ccccn2)o1)c1cccc(F)c1	-	18.2	-	-	-	-
C#CCN1c2ccccc2Sc2cccnc21	-	-	-	0.329µM	0.117µM	-
CCCn1c(=O)c(C(=O)Nc2cnccn2)c(O)c2ccccc21	-	-	-	-	.	-
O=C1CCCCCCC1Sc1ccccc1[N+](=O)[O-] (stereo not given)	-	-	-	-	.	-
Cc1cc(-c2ccccc2)nc2[n+]1CCN2C	-	-	-	.	.	-
Cc1cc(=O)oc2c(C)c(OCC(=O)N3CCN(C(=O)C4COc5ccccc5O4)CC3)ccc12 (stereo not given)	-	-	-	10.4µM	9.28µM	-
CCCCn1c(-c2ccc(Br)cc2F)nc2c1c(=O)[nH]c(=O)n2CC(C)C	-	-	-	10.4µM	?	-
O=C/C=C/c1c(-c2ccccc2)cc2oc3ccccc3cc1-2	-	27	-	?	?	-
COc1ccc(OCCn2c(NC(=O)c3ccco3)nc3ccccc32)cc1	-	20	-	?	-	-
CC(C)C(=O)NCCc1c[nH]c2ccccc12	-	-	-	-	?	-
Cc1cc(C)nc(NC(=O)CSc2nc3ccccc3o2)n1	58	51	-	.	-	-
CCCN1CN(Cc2ccco2)c2nc3ccccc3n2C1	-	36	-	-	-	-
COc1ccc(C2C(CC(=O)O)=C(Nc3ccccc3)C(=O)N2c2ccccc2)cc1 (stereo not given)	-	37	-	-	-	.
CC(C)Cn1c(-c2ccc(C#N)cc2)nc2c1c(=O)[nH]c(=O)n2CC(C)C	-	-	-	.	10.4µM	-
COc1cc2[nH]c(C(=O)Nc3ccc(F)cc3)cc2c(OC)c1OC	-	-	-	?	?	-
CCOc1cc(C2NCc3ccccc3-n3cccc32)ccc1O (stereo not given)	-	-	-	2.62µM	-	-
CN(C)c1ccc(/C=C(\C#N)C(=O)NCc2ccco2)cc1	85	50	-	-	-	-
Cc1ccc(Nc2nc(CSc3nnnn3-c3ccccc3)cs2)cc1	-	-	.	-	-	-
